A selection: hits, their analogues and other compounds. The true share with any hit is near 8.1%.
MCF10A rerep: A quantitative high throughput screen for small molecules that induce DNA re-replication in MCF 10a normal breast cells | MCF 10A DNA re-replication, Hoechst nuclear intensity, 48 h | Potency, µM (top dose mostly 46.1 µM), inactives show at the top dose activity, positive = re-replication, usual class: activators | AID 624296, 2012 | 2.9% of 350,000 active; also: % of control where 0% means no effect; nearly all actives have a fitted effect of over 50% in size
ELG1 DNA repair: qHTS screen for small molecules that inhibit ELG1-dependent DNA repair in human embryonic kidney (HEK293T) cells expressing luciferase-tagged ELG1. HEK293T ELG1-luciferase reporter, luminescence, 16 h; DNA damage induced by 5-fluorouridine. Potency, µM (titrated, usually from 46.1 µM), inactives show at the top dose activity change, negative = inhibition, most hits filed as inhibitors. 2.3% of 330,000 active; also: % is scaled to controls: 0 for no effect and ±100 for the full control effect; nearly all actives have a fitted effect of over 55% in size
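Overnight (16 hr) co-exposure of 2,000 cells/well to 5-fluorouridine and compound at 37 °C preceded detection. Luciferase was quantified via ONE-Glo luminescence; loss of signal denotes inhibition.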
SW480 rereplic: A quantitative high throughput screen for small molecules that induce DNA re-replication in SW480 colon adenocarcinoma cells | 1.8% of 340,000 active | SW480 DNA re-replication, Hoechst DNA content imaging, 48 h | AID 624297, 2012 | Potency, µM (doses to about 46.1 µM), for the others: at the top dose re-replication activation, actives largely listed as activators; also: % of control where 0% means no effect; nearly all actives have a fitted effect of over 55% in size
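SW480 cells exposed to compounds for 48 hr at 37 C, 5% CO2, then Hoechst-stained 40 min. Nuclear DNA content imaged by fluorescence scanning (405 nm excitation, 500-530 nm emission); re-replication scored as increased high-intensity nuclei.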
KB-3-1 cytotox: qHTS assay for MDR1-selective chemotherapeutics: Primary screen using the parental adenocarcinoma cell KB-3-1; KB-3-1 viability, CellTiter-Glo ATP luminescence, 72 h; Potency, µM (titrated, usually from 46.1 µM), most hits filed as cytotoxic; 1.4% of 400,000 active; also: % is scaled to controls: 0 for no effect and ±100 for the full control effect; nearly all actives have a fitted effect of over 60% in size
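Parental KB-3-1 adenocarcinoma cells in phenol-red-free DMEM with 10% FBS were pin-treated with compounds at several concentrations, incubated 72 h at 37 °C, and viability read by CellTiter-Glo luminescence; concentration-effect curves were fitted after normalization.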
KB-V1 cytotox: qHTS assay for MDR1-selective chemotherapeutics: Primary screen using the drug-selected MDR subline cells KB-V1 | KB-V1 MDR cells viability, CellTiter-Glo, 72 h | Potency, µM (top dose mostly 46.1 µM), most hits filed as cytotoxic | 3.4% of 400,000 active | AID 1347076, 2019; also: % is scaled to controls: 0 for no effect and ±100 for the full control effect; nearly all actives have a fitted effect of over 60% in size
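Readout: CellTiter-Glo luminescence, 10 min after addition. Cells: KB-V1 MDR subline, 72 h at 37 degrees C with compound. Analysis: corrected, normalized data fitted to concentration-effect curves.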
Numbers without * were called inactive; i = inactive; ? = inconclusive; / = not tested or not shown; [ ] = another dose, or the depositor's remark. Calls follow the shape of the dose curve; as a rule, active = well fitted curve in the direction sought with a large enough effect; inconclusive = small, poorly fitted or top-dose-only effect, or another doubt; inactive = no such curve, though single readings can be large; an effect the other way counts as inactive or inconclusive. Potency is read from the fitted curve at half-maximal effect.

SMILES	MCF10A rerep	ELG1 DNA repair	SW480 rereplic	KB-3-1 cytotox	KB-V1 cytotox
O=C(Nc1cccc(S(=O)(=O)N2CCCCC2)c1)c1cc(=O)[nH]c2ccccc12	-1%	26µM*	-5%	i	?
COCCN1C(=O)/C(=C/c2ccc(N3CCCC3)cc2C)SC1=S	-5%	5%	-9%	i	i
O=CNc1ccccc1	?	12%	-50%	i	i
CC1CN(c2nc3c(c(=O)n(Cc4ccc(Cl)cc4)c(=O)n3C)n2C)CC(C)O1 (configuration not stated)	20%	?	-5%	?	23µM*
Cc1ccc(NC(=S)N2CCCC(c3nc4ccccc4[nH]3)C2)cc1 (configuration not stated)	0%	0%	-35%	i	i
COc1ccc2nc(/N=C/c3c(C)[nH]n(-c4ccc(C)cc4)c3=O)sc2c1	7%	?	1%	?	8.2µM*
CN(CC(=O)Nc1c(Cl)cccc1Cl)C(=O)Cc1cccs1	-9%	2%	?	i	i
NS(=O)(=O)c1cccc(NC(=O)COc2ncnc3c2cnn3-c2ccccc2)c1	1%	-11%	3%	i	?
CCOc1ccccc1-n1cc2c(c1-c1ccc(OC)cc1)c(=O)n(C)c(=O)n2C	/	/	/	i	i
O=C(Cc1ccc(NC(=O)C2CCN(C(=O)c3ccccc3)CC2)cc1)Nc1cccc(C(=O)N2CCCCC2)c1	-2%	/	-7%	i	i
CCOC(=O)c1sc2nc(CC(=O)OC)nc(NCc3ccc(Cl)cc3)c2c1C	-3%	5.8µM*	1%	i	?
COc1ccc(N(CC(=O)N2CCC(Cc3ccccc3)CC2)S(C)(=O)=O)cc1	?	?	5.8µM*	i	?
CCC(=NCc1ccccc1)c1c(C(F)(F)F)[nH]n(-c2nc3ccccc3s2)c1=O	-1%	?	-11%	i	i
CC(C)(C)c1ccc(/C=C/C(=O)c2ccc(NC3=NCCCS3)cc2)cc1	18µM*	-13%	?	?	?
Cc1cccc(NC(=O)CN2CCc3cc4c(cc3C2C)OCCCO4)c1 (configuration not stated)	13%	21µM*	?	i	i
Cc1ccc2c(CC(=O)NCc3ccco3)coc2c1C	12µM*	?	?	7.3µM*	5.8µM*
O=C(c1ccccc1NS(=O)(=O)c1ccc2c(c1)OCCO2)N1CCOCC1	6.5µM*	4%	12µM*	i	i
Cc1cc(-c2ccc(N=Nc3c(S(=O)(=O)O)cc4cc(S(=O)(=O)O)cc(N)c4c3O)c(C)c2)ccc1N=Nc1c(S(=O)(=O)O)cc2cc(S(=O)(=O)O)cc(N)c2c1O	-16%	7.3µM*	-14%	/	/
COc1ccc(COC[B-](F)(F)F)cc1	/	/	/	i	i
CCOC(=O)C1(C)CCCN1C(=O)c1ccc(C(=O)OC)cc1 (configuration not stated)	/	/	/	i	i
O=C(NCCSCc1c(F)cccc1Cl)c1ccc(CN2CCOCC2)cc1	?	?	2%	?	16µM*
O=C(NNc1ncc(C(F)(F)F)cc1Cl)c1ccc(Cl)c(Cl)c1	-4%	-18%	-17%	i	i
COc1ccc(Nc2ncnc3sc4c(c23)CCCC4)cc1	/	/	/	i	i
Cn1c(/C=N/O)nc2ccccc21	2%	7%	-9%	i	i
CSc1nnc2c3ccccc3n(CCc3ccccc3)c2n1	?	-6%	?	9.2µM*	i
SMILES	MCF10A rerep	ELG1 DNA repair	SW480 rereplic	KB-3-1 cytotox	KB-V1 cytotox
Cc1cccn2c(=O)c3cc(C(=O)NCC4CCCO4)c(=N)n(CC4CCCO4)c3nc12 (configuration not stated)	4.6µM*	-1%	3.7µM*	i	i
CCOc1cc(S(=O)(=O)Nc2ccc(CC)cc2)ccc1Cl	?	-19%	2%	?	15µM*
O=[N+]([O-])c1ccc(COn2nnc3ccccc32)cc1	-24%	?	5%[1.84 µM]	i	i
COc1ccc(-c2c(C)nn3c(N4CCN(Cc5ccccc5)CC4)cc(C)nc23)cc1OC	15%	4.6µM*	-18%	i	i
COc1cc(C(C(=O)NC2CCCCC2)N(C(=O)Cc2c[nH]c3ccccc23)c2ccc(C)cc2)cc(OC)c1OC (configuration not stated)	4%	?	11%	?	23µM*
O=C(CCN1CCC(c2ccccc2)C1)c1cccs1 (configuration not stated)	11%	0%	-2%	i	i
NC(=O)c1cc(N2C(=O)C=CC2=O)ccc1Cl	18µM*	15%	?	i	i
CN1CCc2c(sc3c2C(=O)NC(c2ccco2)N3)C1 (configuration not stated)	6%	18%	0%	i	i
COc1ccc(-c2nc3ccccc3o2)cc1NC(=O)COc1c(C)cc(Cl)cc1Cl	/	/	/	?	i
COc1ccccc1N(C)S(=O)(=O)c1ccc(Cl)c(C(=O)Nc2ccccc2N2CCOCC2)c1	4%	/	-24%	i	?
Cc1c2ccccc2c(C)c2c1ccc1ccccc12	?	?	1.8µM*	i	i
Cc1nn(Cc2ccc(C(=O)Nc3ccc(C(=O)OC(C)C)cc3)o2)c(C)c1Cl	?	18µM*	-1%	i	23µM*
CCCOC(=O)C1=C(C)NC2=C(C(=O)CCC2)C1c1cccs1 (configuration not stated)	1%	-4%	0%	i	23µM*
CCOc1ccc(CCNC(=O)c2ccc3nc(N4CCOCC4)sc3c2)cc1OCC	0%	23µM*	-4%	i	?
Cc1cccc(N2C(=O)C=CC2=O)c1	21µM*	/	?	i	i
O=C1/C(=C\c2c(NCCOCCO)nc3ccccn3c2=O)SC(=S)N1Cc1ccco1	9.2µM*	-5%	-35%[1.84 µM]	i	?
COc1cc(NC(=O)c2sc3ncn(CC(=O)N4CCCC(C)C4)c(=O)c3c2C)cc(OC)c1OC (configuration not stated)	-2%	?	1%	i	?
CN(CC(=O)Nc1ccc(F)c(F)c1F)c1ncnc2sccc12	?	?	-14%	?	i
O=C(NCCN1CCN(C(=O)c2ccc(F)cc2)CC1)C(=O)NCc1ccccc1	-3%	14%	-12%	i	i
CC(=O)NCC(=O)NNC1CC(=O)N(c2cccc(Cl)c2)C1=O (configuration not stated)	-4%	20%	-7%	i	i
O=C(CSc1nc2ccccc2nc1SCC(=O)N1CCOCC1)N1CCOCC1	-2%	3%	-7%	i	?
Cc1sc2ncnc(N=Nc3c(O)[nH]c4ccccc34)c2c1C	?	-27%	-5%	i	?
COc1ccc(CCNC(=O)CC(=O)N/N=C\c2ccc(OCC(N)=O)cc2)cc1OC	/	/	/	i	?

Screening data as filed in PubChem.
